PubChem BioAssay (EPA / NIEHS)
Records with an inconclusive call do not appear. Calls of active or inactive are those of the source. Rule for the calls: active = hit-call score of the fitted dose curve at least 0.9, where 1 is the maximum; inconclusive = response in the unintended direction; inactive = score below 0.9.

Columns and labels:
[1] = biological target: human Serotonin, 5-Hydroxytryptamine Receptor 5A (5HT5A), HTR5A (gene 3361) (UniProt P47898); assay: NVS_GPCR_h5HT5A: NovaScreen (NVS) G Protein-Coupled Receptor Assay for human Serotonin, 5-Hydroxytryptamine Receptor 5A (5HT5A) (AID 2283251)
Summary of the method: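 Cell-free radioligand displacement binding on HEK293-derived membrane protein, 1 h incubation, filter-based scintillation counting. Primary screen in duplicate at 25 uM, actives followed in concentration series; loss of signal fitted versus DMSO.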

[2] = biological target: human Endothelin Receptor Type B (ETB), EDNRB (gene 1910) (UniProt P24530); assay: NVS_GPCR_hETB: NovaScreen (NVS) G Protein-Coupled Receptor Assay for human Endothelin Receptor Type B (ETB) (AID 2283267)
Summary of the method: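 Human astrocytoma cell membranes; radioligand competitive binding read by filter scintillation counting 4 hours after dosing. Single-concentration duplicate screen at 25 uM, then singleton concentration-response up to 50 uM; loss of signal versus DMSO.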

[3] = system: guinea pig Muscarinic, Peripheral (Mperiperal) Receptor, Non-selective Binding, gene 100379235; assay: NVS_GPCR_gMPeripheral_NonSelective: NovaScreen (NVS) G Protein-Coupled Receptor Assay for guinea pig Muscarinic, Peripheral (Mperiperal) Receptor, Non-selective Binding (AID 2283250)
Summary of the method: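 Guinea pig bladder membranes, radioligand binding read 1 h after dosing by filter scintillation counting; loss of signal vs DMSO. Primary duplicate screen at 25 uM, then concentration-response up to 50 uM.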

[4] = biological target: human Adenosine A1 Receptor (AdoRA1), ADORA1 (gene 134) (UniProt P30542); assay: NVS_GPCR_hAdoRA1: NovaScreen (NVS) G Protein-Coupled Receptor Assay for human Adenosine A1 Receptor (AdoRA1) (AID 2283254)
Summary of the method: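 Each chemical is first tested twice at 25 uM, actives later in dilution series, against a radioligand bound to human cortex membranes; after 1 h, filter-retained counts are compared with DMSO controls, lower signal indicating displacement.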

[5] = biological target: human Serotonin, 5-Hydroxytryptamine Receptor 7 (5HT7), HTR7 (gene 3363) (UniProt P34969); assay: NVS_GPCR_h5HT7: NovaScreen (NVS) G Protein-Coupled Receptor Assay for human Serotonin, 5-Hydroxytryptamine Receptor 7 (5HT7) (AID 2283255);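 note: hits reduce specific radioligand binding relative to DMSO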
Summary of the method: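 Radioligand displacement on membranes from CHO cells expressing human 5HT7, 1 h incubation, filter-based scintillation counting. Primary screen used a single 25 uM concentration in duplicate; actives were followed up in concentration series.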

[6] = biological target: human Adenosine A2a Receptor (AdoRA2a), ADORA2A (gene 135) (UniProt P29274); assay: NVS_GPCR_hAdoRA2a: NovaScreen (NVS) G Protein-Coupled Receptor Assay for human Adenosine A2a Receptor (AdoRA2a) (AID 2283256)
Summary of the method: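 Cell-free radioligand binding on membranes from HEK293 expressing the receptor; competitive displacement read 1.5 h after dosing by filter-based scintillation counting. Primary screen in duplicate at 25 uM; actives followed in concentration series, with DMSO as baseline.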

[7] = biological target: human Dopamine Receptor D4.4 (DRD4.4), DRD4 (gene 1815) (UniProt P21917); assay: NVS_GPCR_hDRD4.4: NovaScreen (NVS) G Protein-Coupled Receptor Assay for human Dopamine Receptor D4.4 (DRD4.4) (AID 2283264)
Summary of the method: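 Radioligand displacement on human DRD4.4 from CHO-derived membranes, 1 hour incubation, bound counts read by filtration and scintillation. Primary screen in duplicate at 25 uM; actives followed up in concentration series.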

[8] = biological target: guinea pig Opioid, Kappa 1 Receptor (OpiateK), OPRK1 (gene 100135587) (UniProt P41144); assay: NVS_GPCR_gOpiateK: NovaScreen (NVS) G Protein-Coupled Receptor Assay for guinea pig Opioid, Kappa 1 Receptor (OpiateK) (AID 2283252);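 note: radioligand displacement from kappa opioid receptor in guinea pig cerebellar membranes; active means reduced radioligand binding relative to DMSO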
Summary of the method: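 Guinea pig cerebellar membranes, radioligand displacement with filter-based scintillation counting, 2 h after dosing. Primary screen single concentration 25 uM in duplicate; actives retested in concentration series; loss of binding fitted versus DMSO.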

[9] = biological target: guinea pig Leukotriene D4 Receptor (LTD4), CYSLTR1 (gene 100135514) (UniProt Q2NNR5); assay: NVS_GPCR_gLTD4: NovaScreen (NVS) G Protein-Coupled Receptor Assay for guinea pig Leukotriene D4 Receptor (LTD4) (AID 2283248)
Summary of the method: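 Radioligand displacement on guinea pig lung membranes, 1 h incubation, filtration and scintillation counting; DMSO as negative control. Duplicate 25 uM primary screen, then singleton concentration-response up to 50 uM.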

[10] = biological target: human Serotonin, 5-Hydroxytryptamine Receptor 6 (5HT6), HTR6 (gene 3362) (UniProt P50406); assay: NVS_GPCR_h5HT6: NovaScreen (NVS) G Protein-Coupled Receptor Assay for human Serotonin, 5-Hydroxytryptamine Receptor 6 (5HT6) (AID 2283253)
Summary of the method: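 Radioligand binding to 5HT6 in HEK293-derived membranes, cell-free, 1 h after dosing; bound ligand measured by filter-based scintillation counting. Primary screen in duplicate at 25 uM; actives retested in concentration series.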

[11] = biological target: Type-1 angiotensin II receptor (Homo sapiens) (UniProt P30556); assay: NVS_GPCR_hAT1: NovaScreen (NVS) G Protein-Coupled Receptor Assay for human Angiotensin II receptor type 1 (AT1) (AID 2283263)
Summary of the method: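 Membranes from KAN-TS cells; radioligand competitive displacement, 3 h, filtration and scintillation counting. Single-point duplicate screen at 25 uM, then concentration-response up to 50 uM for hits; loss of signal fitted versus DMSO.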

[12] = biological target: human Adrenergic, Alpha 2A Receptor (Adra2A), ADRA2A (gene 150) (UniProt P08913); assay: NVS_GPCR_hAdra2A: NovaScreen (NVS) G Protein-Coupled Receptor Assay for human Adrenergic, Alpha 2A Receptor (Adra2A) (AID 2283257)
Summary of the method: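 Radioligand filter-binding was run on HT29-derived membranes, cell-free, read by scintillation counting 1 h after dosing. Primary screening was in duplicate at 25 uM, with concentration series in follow-up. Loss of signal versus DMSO indicates displacement.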

[13] = biological target: human Adrenergic, Alpha 2c Receptor (Adra2C), ADRA2C (gene 152) (UniProt P18825); assay: NVS_GPCR_hAdra2C: NovaScreen (NVS) G Protein-Coupled Receptor Assay for human Adrenergic, Alpha 2c Receptor (Adra2C) (AID 2283259)
Summary of the method: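 Radioligand binding on Sf9-expressed receptor membranes, 1 h after chemical dosing, filter-based scintillation read-out. Loss of binding fitted positively versus DMSO; primary duplicate screen at 25 uM, actives retested in concentration series.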

[14] = system: bovine Histamine 1 Receptor (H1), gene 281231; assay: NVS_GPCR_bH1: NovaScreen (NVS) G Protein-Coupled Receptor Assay for bovine Histamine 1 Receptor (H1) (AID 2283246)
Summary of the method: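 Radioligand displacement on bovine cerebellar membranes, 1 h after dosing, filter-based scintillation read-out; loss of signal vs DMSO. Duplicate single-concentration screen at 25 uM, then concentration-response up to 50 uM for hits.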

[15] = biological target: human Adrenergic, Beta 3 Receptor (Adrb3), ADRB3 (gene 155) (UniProt P13945); assay: NVS_GPCR_hAdrb3: NovaScreen (NVS) G Protein-Coupled Receptor Assay for human Adrenergic, Beta 3 Receptor (Adrb3) (AID 2283262)
Summary of the method: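 Membranes from SK-N-MC cells pretreated with isoproterenol and 8-bromo-cAMP were used in a radioligand competitive displacement binding assay. Binding was read by filter-based scintillation counting 1 hour after dosing. Primary screening was in duplicate at 25 uM, with concentration series in follow-up.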

Sequence of guinea pig Leukotriene D4 Receptor (LTD4), CYSLTR1 (gene 100135514) (Q2NNR5 whole entry, looked up): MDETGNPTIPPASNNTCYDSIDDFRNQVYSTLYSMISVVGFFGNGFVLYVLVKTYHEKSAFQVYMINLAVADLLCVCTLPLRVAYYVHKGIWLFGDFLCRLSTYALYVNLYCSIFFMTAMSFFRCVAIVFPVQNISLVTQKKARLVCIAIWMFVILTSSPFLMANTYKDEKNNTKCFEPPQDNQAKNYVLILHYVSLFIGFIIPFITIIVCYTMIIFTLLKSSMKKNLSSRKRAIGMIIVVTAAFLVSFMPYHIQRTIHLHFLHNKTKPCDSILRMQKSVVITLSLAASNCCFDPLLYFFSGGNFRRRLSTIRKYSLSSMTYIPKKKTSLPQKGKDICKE
Sequence of human Adenosine A1 Receptor (AdoRA1), ADORA1 (gene 134) (P30542 whole entry, looked up): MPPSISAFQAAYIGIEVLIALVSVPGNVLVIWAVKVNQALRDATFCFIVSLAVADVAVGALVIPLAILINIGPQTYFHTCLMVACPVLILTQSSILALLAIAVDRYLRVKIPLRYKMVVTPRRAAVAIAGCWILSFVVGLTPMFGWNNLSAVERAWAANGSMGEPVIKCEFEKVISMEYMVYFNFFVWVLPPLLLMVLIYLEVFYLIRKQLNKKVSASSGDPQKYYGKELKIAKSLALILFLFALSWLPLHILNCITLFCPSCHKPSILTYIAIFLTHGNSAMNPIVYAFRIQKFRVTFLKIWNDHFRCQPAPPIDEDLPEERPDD
Sequence of human Serotonin, 5-Hydroxytryptamine Receptor 7 (5HT7), HTR7 (gene 3363) (P34969 whole entry, looked up): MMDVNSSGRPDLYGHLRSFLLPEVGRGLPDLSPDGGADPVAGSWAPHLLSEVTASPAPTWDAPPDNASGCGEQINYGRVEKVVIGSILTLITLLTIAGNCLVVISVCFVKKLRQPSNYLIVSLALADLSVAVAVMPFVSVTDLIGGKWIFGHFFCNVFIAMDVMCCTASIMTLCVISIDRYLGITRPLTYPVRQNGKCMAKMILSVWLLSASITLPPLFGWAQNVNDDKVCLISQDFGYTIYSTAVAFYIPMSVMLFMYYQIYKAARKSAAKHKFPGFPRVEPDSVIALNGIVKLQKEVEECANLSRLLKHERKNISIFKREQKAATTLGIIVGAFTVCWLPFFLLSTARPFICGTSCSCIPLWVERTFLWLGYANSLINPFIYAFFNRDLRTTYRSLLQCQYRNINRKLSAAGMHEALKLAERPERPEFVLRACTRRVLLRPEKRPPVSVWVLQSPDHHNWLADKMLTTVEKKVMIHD
Sequence of Type-1 angiotensin II receptor (Homo sapiens) (P30556 whole entry, looked up): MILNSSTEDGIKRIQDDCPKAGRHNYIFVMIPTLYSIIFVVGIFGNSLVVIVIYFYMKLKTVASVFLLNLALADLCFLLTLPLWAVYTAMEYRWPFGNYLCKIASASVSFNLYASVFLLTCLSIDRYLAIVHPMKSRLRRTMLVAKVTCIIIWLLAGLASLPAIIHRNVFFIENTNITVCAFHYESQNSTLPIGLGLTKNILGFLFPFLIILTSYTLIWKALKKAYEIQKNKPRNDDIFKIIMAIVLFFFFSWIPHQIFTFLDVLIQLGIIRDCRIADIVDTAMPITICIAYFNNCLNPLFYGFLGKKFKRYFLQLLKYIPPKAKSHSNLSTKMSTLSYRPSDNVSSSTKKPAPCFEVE
Sequence of human Adenosine A2a Receptor (AdoRA2a), ADORA2A (gene 135) (P29274 whole entry, looked up): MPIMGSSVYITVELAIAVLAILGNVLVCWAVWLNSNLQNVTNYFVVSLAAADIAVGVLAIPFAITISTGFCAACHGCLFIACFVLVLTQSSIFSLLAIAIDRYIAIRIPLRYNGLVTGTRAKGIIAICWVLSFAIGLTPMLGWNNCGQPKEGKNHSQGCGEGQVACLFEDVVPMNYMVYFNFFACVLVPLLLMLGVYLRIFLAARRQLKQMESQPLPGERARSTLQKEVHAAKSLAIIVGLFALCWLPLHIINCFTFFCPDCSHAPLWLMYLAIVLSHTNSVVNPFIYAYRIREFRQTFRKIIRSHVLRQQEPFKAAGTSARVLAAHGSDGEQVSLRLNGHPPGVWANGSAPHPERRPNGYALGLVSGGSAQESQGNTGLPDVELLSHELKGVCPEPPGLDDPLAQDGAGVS
Sequence of human Serotonin, 5-Hydroxytryptamine Receptor 5A (5HT5A), HTR5A (gene 3361) (P47898 whole entry, looked up): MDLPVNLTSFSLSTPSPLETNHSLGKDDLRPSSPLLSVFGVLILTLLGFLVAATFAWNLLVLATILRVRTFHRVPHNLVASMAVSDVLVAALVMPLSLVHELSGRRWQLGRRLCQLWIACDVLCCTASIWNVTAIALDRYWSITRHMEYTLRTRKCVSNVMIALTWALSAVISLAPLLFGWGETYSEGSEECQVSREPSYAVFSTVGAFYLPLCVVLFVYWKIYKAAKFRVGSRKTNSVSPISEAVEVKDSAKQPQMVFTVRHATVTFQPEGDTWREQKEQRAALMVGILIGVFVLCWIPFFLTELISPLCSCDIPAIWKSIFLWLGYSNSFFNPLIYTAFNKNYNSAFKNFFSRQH
Sequence of guinea pig Opioid, Kappa 1 Receptor (OpiateK), OPRK1 (gene 100135587) (P41144 whole entry, looked up): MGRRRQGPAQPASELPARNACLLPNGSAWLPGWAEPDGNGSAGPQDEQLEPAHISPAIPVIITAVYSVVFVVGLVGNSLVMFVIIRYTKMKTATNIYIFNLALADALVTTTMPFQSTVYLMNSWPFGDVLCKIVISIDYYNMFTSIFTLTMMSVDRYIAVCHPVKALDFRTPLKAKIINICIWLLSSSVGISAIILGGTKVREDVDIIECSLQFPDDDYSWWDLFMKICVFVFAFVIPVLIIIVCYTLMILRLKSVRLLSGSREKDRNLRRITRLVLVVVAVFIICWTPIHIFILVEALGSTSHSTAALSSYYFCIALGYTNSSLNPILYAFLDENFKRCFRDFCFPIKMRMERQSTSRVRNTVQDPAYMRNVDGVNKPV
Sequence of human Adrenergic, Alpha 2c Receptor (Adra2C), ADRA2C (gene 152) (P18825 whole entry, looked up): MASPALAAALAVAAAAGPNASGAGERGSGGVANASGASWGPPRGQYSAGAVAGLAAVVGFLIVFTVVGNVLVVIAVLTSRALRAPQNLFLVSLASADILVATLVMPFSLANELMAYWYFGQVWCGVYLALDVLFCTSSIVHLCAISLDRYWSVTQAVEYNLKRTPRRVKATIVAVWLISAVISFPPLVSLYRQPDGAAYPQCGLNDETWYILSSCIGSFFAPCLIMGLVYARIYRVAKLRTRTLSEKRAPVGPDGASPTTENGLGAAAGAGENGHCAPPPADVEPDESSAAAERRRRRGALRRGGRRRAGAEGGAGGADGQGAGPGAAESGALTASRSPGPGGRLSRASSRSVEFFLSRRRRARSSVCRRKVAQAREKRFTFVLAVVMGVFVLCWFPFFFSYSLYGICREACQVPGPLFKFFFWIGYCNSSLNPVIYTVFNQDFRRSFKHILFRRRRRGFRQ
Sequence of human Serotonin, 5-Hydroxytryptamine Receptor 6 (5HT6), HTR6 (gene 3362) (P50406 whole entry, looked up): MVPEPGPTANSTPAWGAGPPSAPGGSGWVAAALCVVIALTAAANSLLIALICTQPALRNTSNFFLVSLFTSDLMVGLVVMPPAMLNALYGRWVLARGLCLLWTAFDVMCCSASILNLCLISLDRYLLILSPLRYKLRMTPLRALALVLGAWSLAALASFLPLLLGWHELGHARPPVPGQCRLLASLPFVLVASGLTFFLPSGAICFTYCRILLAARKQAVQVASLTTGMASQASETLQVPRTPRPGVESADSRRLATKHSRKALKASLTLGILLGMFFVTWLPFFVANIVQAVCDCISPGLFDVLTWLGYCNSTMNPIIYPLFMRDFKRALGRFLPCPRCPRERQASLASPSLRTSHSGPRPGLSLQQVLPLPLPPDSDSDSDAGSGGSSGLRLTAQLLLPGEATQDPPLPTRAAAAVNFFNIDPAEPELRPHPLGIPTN
Sequence of human Adrenergic, Beta 3 Receptor (Adrb3), ADRB3 (gene 155) (P13945 whole entry, looked up): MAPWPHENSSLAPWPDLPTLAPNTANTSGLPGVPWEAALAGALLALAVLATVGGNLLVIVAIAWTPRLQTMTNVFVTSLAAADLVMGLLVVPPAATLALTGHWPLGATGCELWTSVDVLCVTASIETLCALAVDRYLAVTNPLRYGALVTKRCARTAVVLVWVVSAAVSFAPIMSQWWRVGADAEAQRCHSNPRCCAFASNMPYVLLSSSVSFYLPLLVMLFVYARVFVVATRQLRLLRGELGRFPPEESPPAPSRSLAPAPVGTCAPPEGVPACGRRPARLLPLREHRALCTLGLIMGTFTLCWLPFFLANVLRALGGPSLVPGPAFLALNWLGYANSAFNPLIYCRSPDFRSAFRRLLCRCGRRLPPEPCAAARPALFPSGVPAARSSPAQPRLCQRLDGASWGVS
Sequence of human Dopamine Receptor D4.4 (DRD4.4), DRD4 (gene 1815) (P21917 whole entry, looked up): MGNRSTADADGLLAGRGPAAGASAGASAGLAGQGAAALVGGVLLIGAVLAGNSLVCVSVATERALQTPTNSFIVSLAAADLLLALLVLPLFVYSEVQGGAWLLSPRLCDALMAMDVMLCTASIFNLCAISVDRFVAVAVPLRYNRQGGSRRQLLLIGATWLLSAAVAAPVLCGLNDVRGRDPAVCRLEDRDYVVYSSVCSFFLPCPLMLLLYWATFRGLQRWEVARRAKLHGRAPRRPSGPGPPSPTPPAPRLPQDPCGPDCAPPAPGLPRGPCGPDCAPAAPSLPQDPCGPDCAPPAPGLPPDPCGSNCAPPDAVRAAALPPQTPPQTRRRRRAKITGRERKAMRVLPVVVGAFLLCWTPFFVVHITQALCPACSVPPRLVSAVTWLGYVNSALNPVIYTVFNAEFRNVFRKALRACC
Sequence of human Adrenergic, Alpha 2A Receptor (Adra2A), ADRA2A (gene 150) (P08913 whole entry, looked up): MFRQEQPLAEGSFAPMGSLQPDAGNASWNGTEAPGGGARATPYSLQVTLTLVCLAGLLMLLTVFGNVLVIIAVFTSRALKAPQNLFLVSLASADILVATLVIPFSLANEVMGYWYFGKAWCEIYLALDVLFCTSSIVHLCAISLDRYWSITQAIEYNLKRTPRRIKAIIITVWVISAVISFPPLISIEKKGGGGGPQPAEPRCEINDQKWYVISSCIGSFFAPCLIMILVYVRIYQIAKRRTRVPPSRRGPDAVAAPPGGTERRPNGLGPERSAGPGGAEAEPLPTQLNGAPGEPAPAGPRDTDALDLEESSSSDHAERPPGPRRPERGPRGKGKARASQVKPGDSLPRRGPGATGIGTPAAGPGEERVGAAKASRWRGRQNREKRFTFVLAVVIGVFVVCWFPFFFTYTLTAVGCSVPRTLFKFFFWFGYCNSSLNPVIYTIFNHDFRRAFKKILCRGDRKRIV

SMILES: CNC(=O)Oc1cccc2c1OC(C)(C)O2
- outcome [1]: inactive
- outcome [2]: inactive

SMILES: Cc1cc(C2CC2)nc(Nc2ccccc2)n1
- outcome [3]: inactive
- AC50 [4]: 9.57 µM (active)
- AC50 [5]: 25 µM (active)
- AC50 [6]: 14.1 µM (active)
- AC50 [7]: 12.3 µM (active)

SMILES: CCc1cccc(C)c1N(C(=O)CCl)C(C)COC (stereo not given)
- AC50 [8]: 16.2 µM (active)

SMILES: C#CCC1=C(C)C(OC(=O)C2C(C=C(C)C)C2(C)C)CC1=O (stereo not given)
- outcome [4]: inactive

SMILES: COP(=O)(OC)OC(Br)C(Cl)(Cl)Br (stereo not given)
- AC50 [9]: 0.00229 µM (active)
- AC50 [8]: 33.3 µM (active)
- AC50 [10]: 9.88 µM (active)
- AC50 [11]: 13.5 µM (active)

SMILES: CCOP(=S)(OCC)Oc1ccc2c(C)c(Cl)c(=O)oc2c1
- outcome [1]: inactive
- outcome [12]: inactive

SMILES: CCOC(=O)CC(SP(=O)(OC)OC)C(=O)OCC (stereo not given)
- outcome [3]: inactive
- outcome [4]: inactive
- outcome [6]: inactive

SMILES: CCOC(=O)COc1cc(-c2nn(C)c(OC(F)F)c2Cl)c(F)cc1Cl
- outcome [3]: inactive

SMILES: CC(C)[C@H](C(=O)O[C@H](C#N)c1cccc(Oc2ccccc2)c1)c1ccc(Cl)cc1
- AC50 [1]: 6.96 µM (active)
- AC50 [5]: 6.87 µM (active)

SMILES: CCc1cnc(C2=NC(C)(C(C)C)C(=O)N2)c(C(=O)O)c1 (stereo not given)
- outcome [13]: inactive

SMILES: COc1cc(OC)nc(Sc2cccc(Cl)c2C(=O)O)n1
- outcome [11]: inactive

SMILES: CCOP(=O)(SC(C)CC)N1CCSC1=O (stereo not given)
- outcome [14]: inactive
- outcome [15]: inactive

SMILES: CCOP(=S)(OCC)Oc1cc(C)nc(C(C)C)n1
- outcome [9]: inactive
- outcome [11]: inactive

SMILES: CC(C)=CC1C(C(=O)OCN2C(=O)C3=C(CCCC3)C2=O)C1(C)C (stereo not given)
- outcome [5]: inactive

SMILES: CCCOCC(=Nc1ccc(Cl)cc1C(F)(F)F)n1ccnc1
- outcome [9]: inactive
- outcome [8]: inactive

SMILES: C[N+]1(C)CCCCC1
- outcome [13]: inactive

SMILES: CCOP(=O)(OCC)Oc1cc(C)nc(C(C)C)n1
- outcome [11]: inactive

SMILES: CC(COc1ccc(Oc2ccccc2)cc1)Oc1ccccn1 (stereo not given)
- outcome [1]: inactive

SMILES: CSc1nc(NC(C)C)nc(NC(C)C)n1
- AC50 [4]: 3.54 µM (active)
- AC50 [6]: 4.59 µM (active)

SMILES: C[Si](Cn1cncn1)(c1ccc(F)cc1)c1ccc(F)cc1
- AC50 [1]: 7.85 µM (active)
- AC50 [8]: 25 µM (active)
- AC50 [5]: 16.6 µM (active)

SMILES: C=C(C)[C@H]1Cc2c(ccc3c2O[C@@H]2COc4cc(OC)c(OC)cc4[C@@H]2C3=O)O1
- outcome [1]: inactive
- AC50 [10]: 1.13 µM (active)
